Screening data as filed in PubChem.
Shiga inhibitor – A qHTS for Small Molecule Inhibitors of Shiga Toxin | Vero cells, Shiga toxin protein synthesis inhibition reporter | inhibition, % at 38.7 µM | 9.2% of 290,000 active | AID 2315, 2010; in the data active = inhibition mostly above about 28%, no sharp cut-off; inactive = mostly below about 43%
MARV entry inh – qHTS for inhibitors of binding or entry into cells for Marburg Virus; Marburg virus pseudotyped entry inhibition, cell reporter; Potency, µM (doses to about 37.8 µM), actives largely listed as inhibitors; 1.8% of 300,000 active; calls by dose curve; tested in HEK293 cells
HCV inhibitor – qHTS Assay for Inhibitors of Hepatitis C Virus (HCV). AID 651820, 2012. Potency, µM (doses to about 41.8 µM), usual class: inhibitors. 3.4% of 340,000 active. Huh7.5.1 HCVcc-Cre infection, luciferase reporter, 44 h; active = well fitted inhibition curve with a large enough effect; inconclusive = small, poorly fitted or top-dose-only effect, or another doubt; inactive = no such curve, though single readings can be large or run the other way
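Luciferase read-out (15 sec integration) after a 15 min room-temperature substrate step quantifies HCVcc-Cre infection. Cells, 1,000 per well, had compound added 4 h post-plating, then virus at ~0.5 moi, and were cultured 44 h.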
Lassa entry inh – qHTS for Inhibitors of binding or entry into cells for Lassa Virus; 1.2% of 300,000 active; AID 540256, 2011; Lassa virus pseudotype entry inhibition, cell reporter; Potency, µM (top dose mostly 37.9 µM), most hits filed as inhibitors; calls by dose curve; tested in HEK293 cells; note: nearly all actives have a fitted effect of over 50% in size
CHX counter – Cycloheximide Counterscreen for Small Molecule Inhibitors of Shiga Toxin | cell reporter, cycloheximide protein synthesis inhibition counterscreen | max response, % | 12% of 300,000 active | AID 2314, 2010; in the data active = max response mostly above about 13%, no sharp cut-off; inactive = mostly below about 14%; note: read at 38.3 µM for the half of the compounds with a filed dose
FMDV inh – High Throughput Screening for Foot and Mouth Disease Virus Antivirals; FMDV antiviral cell-based qHTS; Potency, µM (titrated, usually from 57.9 µM), usual class: inhibitors; 1.2% of 410,000 active; AID 1159524, 2015; calls by dose curve; tested in HEK293T cells; note: read-out not given here; nearly all actives have a fitted effect of over 45% in size
A number is an active result; - = inactive; ? = inconclusive; . = no result given. The list is not random: actives were taken first. Their share in the collection is about 13%.

SMILES | Shiga inhibitor | MARV entry inh | HCV inhibitor | Lassa entry inh | CHX counter | FMDV inh
CCCS(=O)(=O)c1nc(S(=O)(=O)c2ccc(C)cc2)c(NCCCN2CCOCC2)s1 | - | - | - | - | - | -
Nc1ncnc2c1ncn2C1OC(CO)C2OC21 (stereo unspecified) | . | . | . | . | . | -
Cc1c(NC(=O)C(C)OC(=O)CC2Sc3ccccc3NC2=O)c(=O)n(-c2ccccc2)n1C (stereo unspecified) | - | - | - | - | 13 | -
CCC/C=N/NC(=O)c1ccc(F)cc1 | 75 | - | - | - | 24 | -
Cc1cc(C)nc(SCc2nnc(SCC(=O)Nc3ccc(C)c(C)c3)n2Cc2ccco2)n1 | - | ? | 25µM | ? | - | -
CCOc1cccc(C(=O)Nc2nc3c(s2)CC(C(C)(C)C)CC3)c1 (stereo unspecified) | . | ? | . | - | . | -
Nc1cc(OC(=O)c2ccco2)nn1S(=O)(=O)c1ccc(F)cc1 | - | - | - | - | - | -
Cc1cccc(-n2nnc(C(=O)N3CCc4ccccc4C3)c2N)c1 | 55.3 | - | - | - | 29.4 | -
O=C(NCC1OCCc2ccccc21)c1cc(COc2c(F)cccc2F)on1 (stereo unspecified) | 49.3 | ? | ? | ? | 34.6 | -
CC1CC1C(=O)OCc1cc(=O)n2cc(Br)ccc2n1 (stereo unspecified) | - | - | - | ? | 28.6 | -
O=C(Nc1ccc2c(c1)CCC2)c1cnn2c1NC(c1ccco1)CC2C(F)(F)F (stereo unspecified) | 90 | - | ? | - | 52 | -
Cc1cc(C(=O)N/N=C/c2ccc[nH]2)no1 | - | - | ? | - | - | -
CCOC(=O)c1ccc(-c2nnc(-c3ccc(Cl)cc3Cl)o2)cc1 | - | - | - | ? | 9.6 | -
O=C(Nc1ccccc1C(=O)N1CCN(Cc2ccccc2)CC1)c1ccccn1 | - | ? | - | - | - | ?
O=C(CSc1n[nH]c(-c2ccccc2)n1)N1CCCC1 | 65 | - | - | - | - | -
COc1ccccc1CNc1nc(NCC2CC2)nc2ccsc12 | . | . | . | . | . | 25µM
COc1ccccc1/C=N/Nc1nc(C)cc(C)n1 | 89 | - | - | - | 34 | -
COc1ccc(CCNCc2ccc(OCc3ccc(Cl)nc3)c(OC)c2)cc1OC | - | 12.6µM | ? | - | - | -
CCC(=Nc1ccccc1O)C1=C(O)CC(c2ccccc2)CC1=O (stereo unspecified) | - | . | - | . | 11 | -
CCOc1cc(CNCc2ccccc2)ccc1OCc1ccc(Cl)cc1 | - | ? | 22µM | ? | - | ?
COc1cc(C=O)ccc1OCc1ccncc1 | - | . | - | . | - | -
c1ccc(-n2ncc3c(NC4CCCC4)ncnc32)cc1 | . | . | . | ? | . | -
O=C(Cn1c(=O)c2ccccc2n(CC(=O)Nc2ccc(Cl)cc2)c1=O)NCCc1ccccc1 | . | ? | . | ? | . | -
Oc1oc(-c2ccccc2)nc1/C=N/c1ccccn1 | - | ? | - | - | - | -
CCNC(=O)NC(=O)C(C)SCc1ccccc1C (stereo unspecified) | - | - | - | - | - | -
SMILES | Shiga inhibitor | MARV entry inh | HCV inhibitor | Lassa entry inh | CHX counter | FMDV inh
CCc1ccc2oc(-c3ccc(NC(=O)c4cccc(Cl)c4Cl)cc3)nc2c1 | . | . | . | - | . | 13µM
Cc1nn(-c2ccc(N3CCOCC3)nn2)c(C)c1CCC(=O)N1CCN(C)CC1 | - | - | - | - | - | -
O=C(O)CCSc1nc2ccccc2s1 | - | - | - | - | - | 39.8µM
O=C(Cc1coc2ccc3ccccc3c12)Nc1nccs1 | - | - | - | ? | - | -
COc1cccc(OCc2cc(C(=O)N3CCN(C(C)=O)CC3)no2)c1 | 104 | . | - | . | 60 | -
COc1ccc(N2CCN(c3oc(-c4ccccc4C)nc3S(=O)(=O)c3ccccc3)CC2)cc1 | . | - | . | ? | . | -
C/C(=N\NC(=O)c1ccc(N2CCCC2=O)cc1)c1ccncc1 | - | - | - | - | - | -
CC(/C=N/n1c(C2CCCCC2)n[nH]c1=S)=C\c1ccccc1 | - | ? | - | 18µM | - | -
CS(=O)(=O)N1CCc2cc(-c3csc(NC(=O)Cc4cccs4)n3)ccc21 | - | ? | 1.4µM | 13µM | - | 13µM
COCCCN1C(=O)c2[nH]nc(-c3ccccc3O)c2C1c1ccc(OC)cc1 (stereo unspecified) | . | - | . | ? | . | -
CCc1c(C(=O)Nc2ccncc2)csc1C | - | - | ? | - | - | ?
O=C(O)c1cccc(S(=O)(=O)Nc2ccc(OCc3ccccc3)cc2)c1 | - | - | - | - | - | -
COCCOC(=O)C1=C(C)N(Cc2ccccc2)C(=O)NC1c1ccc(OC)cc1 (stereo unspecified) | - | - | - | ? | - | -
Fc1c(F)c(F)c(CSc2nc3ccccc3[nH]2)c(F)c1F | 71 | - | ? | - | 25 | -
CCc1ccc(NC(=O)Nc2cnccn2)cc1 | 102 | . | - | . | 47 | -
CCOC(=O)C1CCN(C(=O)c2cc3ccc(OC)cc3[nH]2)CC1 | - | - | - | ? | 27 | -
C=C1C(=O)O[C@@H]2[C@H]1CC[C@H](C)[C@]1(O)CCC(=O)[C@@]21C | - | . | ? | . | 21 | -
COc1ccc(-c2nn(-c3ccccc3)cc2C(=O)Nc2cccc(C(=O)O)c2)cc1[N+](=O)[O-] | - | . | - | . | - | -
Cc1ccc(OC(C)C(=O)Nc2ccncc2)cc1 (stereo unspecified) | - | . | ? | . | - | -
O=C1c2ccccc2C(=O)c2ccccc21 | . | . | . | . | . | -
O=C(Nc1ccc(Cl)cc1Cl)c1ccc(Br)o1 | 78 | ? | - | - | 44 | -
S=C(N/N=C/c1cccs1)NC1CC2CCC1C2 (stereo unspecified) | 46.5 | ? | - | - | 24.0 | -
CCOC(=O)c1sc(NC(=O)Nc2ccccc2Cl)cc1C | 113 | ? | ? | 7.9µM | 69 | -
CC1CCN(c2nc3ccc(C(=O)NCc4ccc(Cl)cc4)cc3s2)CC1 | . | - | . | - | . | -
CCC(NC(=O)c1cc(COc2cncc(Cl)c2)on1)c1ccncc1 (stereo unspecified) | - | . | ? | . | - | -
SMILES | Shiga inhibitor | MARV entry inh | HCV inhibitor | Lassa entry inh | CHX counter | FMDV inh
O=[N+]([O-])c1ccc(Sc2ccncn2)c([N+](=O)[O-])c1 | . | . | . | . | . | 28µM
CCCn1c(SCC(=O)c2ccc(OC)c(OC)c2)nc2c1c(=O)n(C)c(=O)n2C | - | - | - | - | - | -
CN(C)c1ccc(/C=N/NC(=O)CNC(=O)c2ccncc2)cc1 | - | . | - | . | - | -
COCCN(C(=O)C(C)C)c1nnc(-c2cccc(C)c2)s1 | - | - | - | - | - | -
CC(=O)Nc1ccc(S(=O)(=O)N/N=C/c2cccnc2)cc1 | - | . | - | . | - | -
CN(CC(=O)Nn1cnnc1)S(=O)(=O)c1cc(Cl)ccc1Cl | - | - | - | - | - | -
CCOC(=O)C1=C(C)N(CCCC(=O)O)C(=O)NC1c1ccc(Cl)cc1Cl (stereo unspecified) | - | . | - | . | - | -
Clc1ccc(OCCN2CCOCC2)cc1Cl | 70.2 | - | - | - | - | -
Cc1ccc2c(c1)C(c1ccc(F)cc1)N(C(=O)C(C)C)CC(=O)N2 (stereo unspecified) | . | - | . | - | . | 8.9µM
COc1ccc(-c2nc3nc(C)cc(Nc4ccc(C(C)=O)cc4)n3n2)cc1 | . | ? | . | - | . | -
